D1 potentiator: potentiators of human D1 dopamine receptor; P21728; HEK293 TREx D1 cells, calcium flux, dopamine EC20 potentiation; potentiation, % at 10 µM; 360,000 tested, 0.036% active; in the data active means potentiation above about 30%; further: 0% is about no effect
TRHR agonist: TRH receptor (human) agonism. activation, % at 2 µM. AID 493084. 360,000 tested, 0.18% active. P34981. TRHR cells, calcium flux fluo-8, FDSS agonist mode; further: 0% is about no effect
Target sequence (P34981 whole entry, looked up): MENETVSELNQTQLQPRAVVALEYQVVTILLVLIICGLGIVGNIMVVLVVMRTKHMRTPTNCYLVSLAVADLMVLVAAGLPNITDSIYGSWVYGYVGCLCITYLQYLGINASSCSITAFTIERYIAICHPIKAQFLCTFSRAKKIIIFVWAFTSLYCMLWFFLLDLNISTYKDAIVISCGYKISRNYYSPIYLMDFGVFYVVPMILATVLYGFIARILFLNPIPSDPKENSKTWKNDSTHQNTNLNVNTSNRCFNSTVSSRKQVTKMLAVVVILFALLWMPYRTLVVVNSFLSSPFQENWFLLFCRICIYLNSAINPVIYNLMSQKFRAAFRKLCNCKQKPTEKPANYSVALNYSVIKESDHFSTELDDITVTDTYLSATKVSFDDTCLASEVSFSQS
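Read-out: compound-evoked intracellular calcium rise in TRHR cells, fluo-8 dye, kinetic FDSS fluorescence at 1 s/cycle following a 10-cycle baseline. Cells cultured overnight before dye loading (30 min–1.5 h, RT).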
TRHR enhancer: allosterically enhances the human TRH receptor. P34981. 360,000 tested, 0.66% active. enhancement, % at 2 µM. TRHR cells, fluo-8 calcium fluorescence, EC20 TRH enhancement; in the data active means enhancement above about 30%; further: 0% is about no effect
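TRHR-expressing cells loaded with fluo-8 calcium dye were read kinetically (ex 480/em 530) during compound addition, then stimulated with an EC20 of TRH (10 nM final). Enhancement of the Gq-mediated intracellular calcium response was scored.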
D1 antagonist: human D1 dopamine receptor antagonism; P21728; HEK293 TREx D1 cells, calcium flux, dopamine EC80; hits give low values; activity change, negative = inhibition, % at 10 µM; 360,000 tested, 3.2% active; AID 504652; in the data active means activity change below about -30%; further: on the % scale 0 is the no-effect control and ±100 the full control effect
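HEK293 T-REx cells expressing inducible, force-coupled D1 receptor; no-wash Ca dye, 30–90 min RT. Cmpd → 180 s read at 1 Hz → EC80 DA → 180 s read.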
D1 ag: activates the human D1 dopamine receptor | HEK293 T-REx D1 cells, calcium flux, agonist mode | 360,000 tested, 1% active | activation, % at 2 µM | P21728; further: 0% is about no effect
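Tetracycline-induced HEK293 TREx D1 cells, force-coupled to calcium signalling, were dye-loaded with a no-wash calcium kit. Compound was pin-added after a 10 s baseline. Fluorescence was read kinetically at 1 cycle/s for 180 s, with calcium rises flagged as agonism.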
Active calls of the source: *; · = not tested or not shown; ! = not confirmed by another sample. A selection: hits, their analogues and other compounds. The true share with any hit is near 4.6%. Unless noted, no stated cut-off is given here; in the data, active means activation above about 30%; inactive means the rest.

SMILES	D1 potentiator	TRHR agonist	TRHR enhancer	D1 antagonist	D1 ag
CN(C)S(=O)(=O)c1ccc(NC(=O)C2COc3ccccc3O2)cc1 (stereo unspecified)	-4	-1	3	1	4
CN1CCN(c2ccc(NC(=O)c3ccc(Cl)cc3Cl)cc2)CC1	-15	1	18	-44*	5
O=C(CCCn1c(=S)[nH]c2ccsc2c1=O)NCCc1ccccc1	-6	0	-3	3	1
CCOC(=O)N1CCN(CC(O)COCc2ccccc2)CC1 (stereo unspecified)	5	0	4	18	2
CC(=O)c1ccc(N2CCN(S(=O)(=O)c3ccc4c(c3)CC(C)N4C(C)=O)CC2)cc1 (stereo unspecified)	-4	0	-8	-48*	11
CC(C)(C)NC(=O)Cn1nnc(-c2ccc(OCc3c(F)cccc3Cl)cc2)n1	-6	1	0	-32*	9
CCCCCOc1ccc(Br)cc1CSC(=N)N	9	0	5	26	30*
COc1ccccc1-c1nnc(SCC(=O)Nc2ccc(N3CCOCC3)cc2)n1C	5	-1	2	-36*	0
COc1ccc(F)cc1S(=O)(=O)N1CCCC(C)C1 (stereo unspecified)	-5	0	13	5	0
O=C(CN1C(=O)NC2(CCCCC2)C1=O)Nc1ccc(Cl)c(S(=O)(=O)N2CCOCC2)c1	-6	0	-3	-1	2
O=C(c1ccc(Br)s1)N1CCN(Cc2ccc3c(c2)OCO3)CC1	-4	-1	-2	-35*	0
O=C(CSc1nnc2ncccn12)Nc1cccc2ccccc12	-4	1	-9	-28	4
Cc1cccc(N2CCCn3c2nc2c3c(=O)n(CC(=O)OCc3ccccc3)c(=O)n2C)c1	-14	0	-2	-55*	1
COC(=O)c1ccccc1NC(=O)N1CCC(N2CCN(Cc3ccc(F)cc3)C(=O)C2=O)CC1	-1	0	0	-39*	-1
S=C(Nc1ccc(Cl)cc1)NC1CC2CCC(C1)N2Cc1ccccc1 (stereo unspecified)	8	7	3	-43*	52*
Cc1cccc(NS(=O)(=O)c2cc(C(=O)NCCC3=CCCCC3)ccc2Cl)c1	-7	1	35*	-2	1
CCC(C)NC(=O)COC(=O)Cc1sc(N)nc1-c1ccc(C)cc1 (stereo unspecified)	-5	0	1	-60*	3
CCCCOC(=O)Nc1ccc(C(=O)OCCC)cc1	-16	1	-16	-31*	2
CCOCCCNC(=O)c1cn(CC)c2ccc(S(=O)(=O)N3CCC(C)CC3)cc2c1=O	1	0	7	-34*	2
O=S(=O)(NCC(c1ccco1)N1CCCCC1)c1ccccc1C(F)(F)F (stereo unspecified)	-1	1	-7	-42*	2
Cc1ccc(NC(=O)CN2C(=O)c3ccccc3Sc3ccc(C(=O)N4CCOCC4)cc32)cc1C	0	0	-3	-10	0
O=C(Cn1nc(-c2ccccc2)ccc1=O)NCc1ccc2c(c1)OCO2	33*	-1	14	-5	-1
CC(=O)Oc1ccc(C(=O)Cc2ccc3ccccc3n2)c(O)c1C	-2	10	3	0	32*
CCC12CN3CC(C)(CN(C1)C3c1c[nH]c3ccc(OC)cc13)C2=O (stereo unspecified)	1	4	-1	1	0
Cc1ccccc1NC(=O)CSc1n[nH]c(-c2ccccn2)n1	6	0	35*	1	3
SMILES	D1 potentiator	TRHR agonist	TRHR enhancer	D1 antagonist	D1 ag
COc1cccc(CN2CC(C(=O)NCCSc3nnnn3C)CCC2=O)c1 (stereo unspecified)	-4	1	2	-37*	2
CC(NCC(O)COc1ccc(Br)cc1)c1ccccc1 (stereo unspecified)	-10	2	1	-14	7
Cc1nnc2ccc(-c3ccc(NS(=O)(=O)c4ccc(F)cc4F)cc3)nn12	-2	0	9	5	0
CCOc1cc([C@@H]2C[C@H]3CN(c4ccccc4)C(=O)[C@]34CCCN24)ccc1OC	3	0	5	-5	-1
Cc1ccc(-n2nc(CO)c(C(=O)NCCO)n2)cc1	0	0	-1	-6	2
CC(=O)c1cc2c(O)c(O)ccc2o1	0	0	-10	12	5
CCOc1ccc(CC(=O)NCc2ccc3c(c2)CCN3C(=O)c2ccccc2)cc1OCC	-2	-1	-1	14	2
CCCCC[C@]12Cc3cc(OC)c(OC)cc3C(O1)c1c(cc(C)n(-c3ccccc3)c1=O)O2	-1	0	5	10	0
O=S(=O)(c1ccc2c(c1)OCCO2)N1CCN(S(=O)(=O)c2c(Cl)cc(C(F)(F)F)cc2Cl)CC1	2	-2	4	-14	4
COc1ccccc1CNc1nc(-c2cc(C)n(C)c2C)cs1	1	1	-6	-46*	4
COc1ccc(Nc2c(-c3ccc(OC)cc3)nc3cnccn23)cc1	-3	-1	34*	4	-1
O=C(C1CCN(S(=O)(=O)c2ccccc2)CC1)N1CCCCCC1	6	1	0	2	1
COc1ccc(CCNC(=O)c2ccc(NC(=O)CC3SC(N4CCCC4)=NC3=O)cc2)cc1 (stereo unspecified)	-5	0	-2	-12	3
Cc1ccc(NS(=O)(=O)c2ccc(C(=O)N3CCCC(C(F)(F)F)C3)cc2)cc1 (stereo unspecified)	4	16	-3	-62*	70*
Cc1cccc(C(=O)Nc2cccc(C(=O)N/N=C/c3cccc(C)n3)c2)c1	-3	-1	0	-14	0
COc1ccc(NC(=O)c2ccc3c(c2)CCN3S(=O)(=O)c2ccccc2)cc1	-7	0	5	-51*!	4
Cc1ccc(Oc2ncccc2C(=O)NCC(=O)O)cc1	-13	1	5	-88*	3
O=C(Nc1cccc2cccnc12)c1ccc(Br)cc1	3	1	-5	12	8
COc1cccc(NC(=O)c2cc3cccc(OC)c3o/c2=N\O)c1	1	-1	0	14	3
O=C(NCCc1ccc(Cl)cc1)c1ccc2c(c1)N(Cc1ccc(Cl)cc1)C(=O)CS2	-1	1	11	14	9
COc1ccc(/C=C(\NC(=O)c2ccccc2)C(=O)N2CCCCC2)cc1OC	-5	1	1	-3	7

From PubChem
